Each structure is given as a SMILES string. Hit rate of the full screen: of about 39,000 compounds, about 1,500 (3.8%) were called active. Many of the other results were omitted from the sample, so actives are more common in it than they were.

This experiment deals with HSkMC (human skeletal muscle cells). The experiment is described as follows: cytotoxicity call (relative viability < 0.9). Conditions: 10 µM.
Take `C[C@@H]1CN([C@H](C)CO)C(=O)c2cc(Br)cnc2O[C@H]1CN(C)S(=O)(=O)c1ccc(F)cc1`: the cytotoxicity call was “inactive”.
As for `C[C@@H]1CCCCO[C@@H](CN(C)Cc2ccc(C(F)(F)F)cc2)[C@@H](C)CN([C@@H](C)CO)C(=O)c2cc(NC(=O)Nc3ccc(C(F)(F)F)cc3)ccc2O1`, the cytotoxicity call was “active”.
Take `C[C@H](CO)N1C[C@H](C)[C@H](CN(C)Cc2ccc(Oc3ccccc3)cc2)Oc2ccc(NC(=O)Nc3ccc(F)cc3)cc2C1=O`: the cytotoxicity call is “active”.
For the compound `COc1cccc(S(=O)(=O)Nc2ccc3c(c2)OC[C@@H](C)N(C(=O)Cc2cccnc2)C[C@H](C)[C@@H](OC)CN(C)C3=O)c1`, the cytotoxicity call was “inactive”.
As to `Cc1ccc2[nH]c(=O)c(C3=NN(C(=O)CCC(=O)O)[C@H](c4ccc(Br)cc4)C3)c(-c3ccccc3)c2c1`, the cytotoxicity call was “inactive”.
For `COc1cccc(C#Cc2ccc3c(c2)O[C@H](CN(C)S(=O)(=O)c2ccccc2F)[C@@H](C)CN([C@@H](C)CO)S3(=O)=O)c1`, the cytotoxicity call is “inactive”.
With `C[C@H](CO)N1C[C@H](C)[C@@H](CN(C)S(=O)(=O)c2ccccc2F)Oc2ncc(C#Cc3ccccc3F)cc2C1=O`, the cytotoxicity call is “active”.
As to `COc1ccc(NC(=O)Nc2ccc3c(c2)C(=O)N([C@@H](C)CO)C[C@H](C)[C@H](CN(C)CC2CCCCC2)OCCCC[C@H](C)O3)cc1`, the cytotoxicity call is “inactive”.
Consider `COc1ccc(C#Cc2cccc(-c3nc(C(=O)N4CCN(Cc5ccccc5)CC4)cc4c3[C@H](CCO)N(S(=O)C(C)(C)C)C4)c2)cc1OC` (stereo partly drawn), for which the cytotoxicity call is “inactive”.
With `CCNC(=O)C[C@@H]1C=C[C@H](NC(=O)C2CCOCC2)[C@H](CO)O1`, the cytotoxicity call was “inactive”.
With `C=CCNC1=C2C[C@@H](C)C[C@H](OC)[C@H](O)[C@@H](C)/C=C(\C)[C@H](OC(N)=O)[C@@H](OC)/C=C\C=C(/C)C(=O)NC(=CC1=O)C2=O`, the cytotoxicity call is “active”.
Take `COc1ccc(S(=O)(=O)Nc2ccc3c(c2)C(=O)N([C@H](C)CO)C[C@H](C)[C@H](CN(C)Cc2ccc(C(F)(F)F)cc2)OCCCC[C@@H](C)O3)cc1`: the cytotoxicity call is “inactive”.
Consider `C[C@@H]1CN([C@H](C)CO)C(=O)c2cc(NC(=O)Nc3ccc(C(F)(F)F)cc3)ccc2O[C@H]1CN(C)C(=O)NC1CCCCC1`, for which the cytotoxicity call is “inactive”.
With `C[C@@H]1CN([C@H](C)CO)C(=O)c2cc(NS(=O)(=O)c3ccc(Cl)cc3)ccc2O[C@@H](C)CCCCO[C@H]1CN(C)Cc1ccc(Cl)c(Cl)c1`, the cytotoxicity call was “active”.
Turning to `CCNC(=O)[C@@H]1CCCN1C(=O)[C@H](CCCNC(=N)N)NC(=O)[C@H](CC(C)C)NC(=O)[C@@H](CC(C)C)NC(=O)[C@H](Cc1ccc(O)cc1)NC(=O)[C@H](CO)NC(=O)[C@H](Cc1c[nH]c2ccccc12)NC(=O)[C@H](Cc1cnc[nH]1)NC(=O)[C@@H]1CCC(=O)N1`, the cytotoxicity call is “inactive”.
Consider `CC(C)NC(=O)N(C)C[C@H]1Oc2ccc(NC(=O)C3CCCCC3)cc2C(=O)N([C@H](C)CO)C[C@H]1C`, for which the cytotoxicity call is “inactive”.
Regarding `C[C@H]1CN([C@@H](C)CO)C(=O)c2cc(NC(=O)NC3CCCCC3)ccc2O[C@H]1CN(C)S(=O)(=O)c1cn(C)cn1`, the cytotoxicity call is “inactive”.
As to `Cc1ccc(S(=O)(=O)N(C)C[C@@H]2Oc3ccc(NS(=O)(=O)c4ccc(F)cc4)cc3CC(=O)N([C@@H](C)CO)C[C@@H]2C)cc1`, the cytotoxicity call was “inactive”.
Turning to `COc1ccc(NC(=O)Nc2ccc3c(c2)C(=O)N([C@@H](C)CO)C[C@@H](C)[C@H](CN(C)S(=O)(=O)c2ccc(Cl)cc2)OCCCC[C@@H](C)O3)cc1`, the cytotoxicity call is “inactive”.
In the case of `Cc1noc(C)c1NC(=O)N(C)C[C@H]1Oc2c(NC(=O)c3cnccn3)cccc2C(=O)N([C@@H](C)CO)C[C@@H]1C`, the cytotoxicity call is “inactive”.
On to `C[C@H](CO)N1C[C@H](C)[C@H](CN(C)C(=O)c2ccccc2)OCCCC[C@H](C)Oc2ccc(NC(=O)NC3CCCCC3)cc2C1=O`, for which the cytotoxicity call is “inactive”.
To `CC(=O)Nc1ncc(CN2CCOCC2)s1` belongs “inactive”; to `Nc1nonc1/C(=N/O)N1CCCCC1`, “inactive”.
Take `C[C@@H]1CN([C@@H](C)CO)C(=O)c2cc(NC(=O)C3CC3)ccc2O[C@@H]1CN(C)C(=O)NC1CCCCC1`: the cytotoxicity call was “inactive”.
Take `COc1ccc(NC(=O)Nc2ccc3c(c2)C(=O)N([C@H](C)CO)C[C@@H](C)[C@@H](CN(C)Cc2ccc(Oc4ccccc4)cc2)O3)cc1`: the cytotoxicity call was “inactive”.
Take `COc1c(O)cc(O)cc1O`: the cytotoxicity call was “inactive”.
Take `Cc1cc(Oc2ccnc3cc(Cl)ccc23)ccc1Cl`: the cytotoxicity call was “inactive”.
For the compound `C[C@@H]1CCCCO[C@@H](CN(C)Cc2ccncc2)[C@@H](C)CN([C@H](C)CO)C(=O)c2cc(NC(=O)Nc3ccc(C(F)(F)F)cc3)ccc2O1`, the cytotoxicity call is “inactive”.
To `O=C1NC[C@@H](c2ccccc2)OC(=O)[C@H](Cc2ccc(F)cc2)CCC=CC[C@@H]1CC(=O)N(CCO)Cc1ccccc1` belongs “inactive”; to `C[C@H](CO)N1C[C@H](C)[C@@H](CN(C)Cc2ccc(-c3ccccc3)cc2)Oc2ccc(NC(=O)Nc3cccc4ccccc34)cc2C1=O`, “inactive”; to `C[C@H]1CN([C@@H](C)CO)S(=O)(=O)c2ccc(C#Cc3ccccc3F)cc2O[C@@H]1CN(C)C(=O)c1ccc2c(c1)OCO2`, “inactive”.
Turning to `COc1ccc(CN(C)C[C@H]2OCCCC[C@@H](C)Oc3ccc(NC(=O)c4ccccc4)cc3C(=O)N([C@H](C)CO)C[C@H]2C)cc1`, the cytotoxicity call was “inactive”.
As to `C[C@H](CO)N1C[C@H](C)[C@@H](CN(C)CC2CCCCC2)Oc2ccc(NC(=O)Nc3ccc(F)cc3)cc2CC1=O`, the cytotoxicity call was “inactive”.
For `C[C@@H]1CC[C@@]2(OC1)O[C@H]1C[C@H]3[C@H]4C[C@@H](O)[C@H]5C[C@@H](O[C@@H]6O[C@H](CO)[C@H](O[C@@H]7O[C@H](CO)[C@@H](O)[C@H](O[C@@H]8OC[C@@H](O)[C@H](O)[C@H]8O)[C@H]7O[C@@H]7O[C@H](CO)[C@@H](O)[C@H](O)[C@H]7O)[C@H](O)[C@H]6O)CC[C@]5(C)[C@@H]4CC[C@]3(C)[C@H]1[C@@H]2C`, the cytotoxicity call was “active”.
As to `C[C@H](CO)N1C[C@H](C)[C@H](CN(C)Cc2ccc(Cl)c(Cl)c2)Oc2ccc(NC(=O)NC3CCCCC3)cc2CC1=O`, the cytotoxicity call is “inactive”.
Consider `C[C@H]1CN([C@@H](C)CO)S(=O)(=O)c2ccc(C#CC3(O)CCCC3)cc2O[C@@H]1CN(C)C(=O)Nc1cccc(F)c1`, for which the cytotoxicity call is “active”.
With `O=C(CN1CCOCC1)NCC[C@@H]1CC[C@@H](NC(=O)Cc2ccccn2)[C@H](CO)O1` the entry was “inactive”.
Consider `C[C@@H]1CN([C@@H](C)CO)C(=O)c2cc(NC(=O)Nc3ccccc3)ccc2O[C@H]1CN(C)Cc1ccc(-c2ccccc2)cc1`, for which the cytotoxicity call was “inactive”.

Source of the values: the antibiotic and cytotoxicity screens of Wong et al. (2023).
